# Only a selection was taken, and hits are over-represented in it overall.
# ST2 inh: inhibitors of human ST2 (IL1RL1) binding to IL-33 | Q01638 | AlphaLISA ST2-Fc/biotin-IL-33 interaction, 1 h | inhibition, % for hits at 17 µM | 78,000 compounds, 2.3% hits | AID 1259354; in the data active = inhibition above about 30%
# Target sequence (Q01638 whole entry, looked up): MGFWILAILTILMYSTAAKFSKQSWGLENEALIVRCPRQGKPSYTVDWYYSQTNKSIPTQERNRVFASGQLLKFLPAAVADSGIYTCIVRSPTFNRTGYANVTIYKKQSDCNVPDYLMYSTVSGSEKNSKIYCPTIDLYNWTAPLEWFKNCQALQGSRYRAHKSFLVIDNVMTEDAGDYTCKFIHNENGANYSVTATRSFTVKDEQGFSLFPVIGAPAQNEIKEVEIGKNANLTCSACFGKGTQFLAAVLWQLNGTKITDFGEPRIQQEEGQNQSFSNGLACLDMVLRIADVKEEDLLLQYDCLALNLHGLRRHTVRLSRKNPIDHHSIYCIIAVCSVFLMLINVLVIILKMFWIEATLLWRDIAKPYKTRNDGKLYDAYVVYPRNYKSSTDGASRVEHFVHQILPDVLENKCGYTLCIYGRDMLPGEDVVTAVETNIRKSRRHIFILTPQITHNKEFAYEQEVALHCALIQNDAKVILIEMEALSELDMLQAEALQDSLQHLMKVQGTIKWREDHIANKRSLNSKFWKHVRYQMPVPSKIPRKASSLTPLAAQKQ
# Numbers without * were called inactive; i = inactive; ! = not active in a repeat.
SMILES,ST2 inh
CC(=O)Nc1ccc(CN2C[C@H](O)C[C@H]2c2nc(CS(=O)(=O)c3ccc(F)cc3)no2)cc1,74.0%*
O=C(N[C@H]1CCN2C(=O)N(c3ccc(OC(F)(F)F)cc3)C(=O)[C@@H]2C1)c1ccncc1,i
COC(=O)CSc1nc2sc3c(c2c(=O)n1Cc1ccccc1)CC(C)(C)OC3,i
O=C(CN1C(=O)C2C3CCC(C3)C2C1=O)Nc1ccc(F)cc1 (centres undefined),i
CC(C)c1cc(C(=O)NC(Cn2ccnc2)C(C)C)nc2ncnn12 (centres undefined),30.0%*
Cc1cccc2[nH]c(C3CCN(C(=O)c4cc5n(n4)CCCN(C)C5)CC3)nc12,i
CC1CCN(C(=O)Cn2c(=O)n(-c3ccc(F)cc3F)c(=O)c3sccc32)CC1,i
CN(Cc1ccco1)C(=O)CN1C(=O)/C(=C\c2ccc(C(F)(F)F)cc2)Sc2ccccc21,31.0%*
CCc1ccc(C2=C/C(=C/c3cc(OC)ccc3OC)C(=O)O2)cc1,38.0%*
O=C1CCCC2=C1C(c1cc(Cl)ccc1OCc1ccc(C(=O)O)cc1)C1=C(CCCC1=O)O2,i
COc1cc(-c2ncnn2-c2sc3c(c2C#N)CCCCC3)cc(OC)c1OC,i
COc1cccc(NC(=O)CSCc2ccc(Cl)cc2)c1,i
O=C(Nc1ccccc1-c1ccccc1)c1ccccc1,i
CCOc1ccccc1C(=O)N1CCN=C1SCc1ccc(Br)cc1,i
CCOC(=O)C1C(=O)C=C(c2cccs2)CC1c1cccc(F)c1 (centres undefined),47.0%*
CN(CC1COCCO1)S(=O)(=O)NCc1ccccc1 (centres undefined),i
CN(C)CCN(C)Cc1ccc([N+](=O)[O-])cc1,i
COc1ccc(C2=NN(C(C)=O)C(c3cc4ccccc4nc3Cl)C2)cc1OC (centres undefined),i
CCN1CCN(Cc2c(C)[nH]c3c(C)cc(C)cc3c2=O)CC1,i
COc1ccc(/C=C2/C(=O)N(c3ccc(Cl)c(Cl)c3)N=C2C)cc1[N+](=O)[O-],i
O=S(=O)(c1ccc(Br)cc1)N1CCN(Cc2ccccc2)CC1,i
CC(=O)c1ccc(NC(=O)c2cccc(S(=O)(=O)Nc3ccc(C(C)=O)cc3)c2)cc1,i
COc1ccc(Cl)cc1C(=O)Nc1ccc(Nc2nc(C)cc(Nc3ccccc3)n2)cc1,i
O=C(CN1CCN(Cc2ccccc2F)C1=O)NCCC1=CCCCC1,i
CC1=CC(=O)C=C(C)C1=NOC(=O)/C=C\c1ccccc1,35.0%*
SMILES,ST2 inh
O=c1[nH]c2ccc(S(=O)(=O)Nc3ccc(Cl)cc3F)cc2s1,i
CCCCN1C(=O)/C(=c2\sc3nc(-c4ccc(OC)cc4)nn3c2=O)c2ccccc21,i
COc1cccc(C(=O)Nc2ccc(Nc3nc(C)cc(Nc4ccc(C)cc4)n3)cc2)c1,i
CCC1=C(C)/C(=C\c2[nH]c(C)c(CC)c2C)N=C1C,78.0%*
N=C1SCCN1CC(=O)c1ccc(Br)cc1,48.0%*!
CC(O)c1nc2ccccc2n1Cc1ccccc1 (centres undefined),36.0%*
CN(Cc1ccccc1)c1ncccc1CNC(=O)c1ccc(=O)n(C)c1,i
Brc1ccc(CSc2nnc3c(n2)[nH]c2ccccc23)cc1,i
CC1(C)CC(=O)C=C(/C=C/c2ccc(N3N=N3)cc2)C1,40.0%*
COC(=O)c1ccccc1Sc1c(-c2ccccc2)nc2sccn12,i
COc1ccc(N2C(=O)Nc3ccccc3C2(O)C(=O)NCCN(C)C)c(OC)c1 (centres undefined),i
Cn1ncc2c(NCc3n[nH]c4c3CCCCC4)nc(-c3cccnc3)nc21,i
COc1ccccc1CNc1ccc2c(c1)ncn2C1CCCCC1,33.0%*
CCOc1ccc(S(=O)(=O)N2CCN(c3cc(-c4cccc(F)c4)ncn3)CC2)cc1,i
COc1ccc(-c2csc(/C(C#N)=C\c3ccc(F)cc3)n2)cc1OC,i
Cc1ccc(Nc2cc(C)nc(Nc3ccc(NC(=O)Cc4ccccc4)cc3)n2)cc1,i
Cc1ccc(C2CC(=O)c3cnc(NC(=O)c4ccccc4)nc3C2)cc1 (centres undefined),i
O=C1Nc2ccc(Br)cc2C(=O)N2CCN(C(=O)c3ccccc3)C[C@H]12,i
COc1cc(/C=C/c2nc3ccccc3c(=O)n2-c2cccc([N+](=O)[O-])c2)ccc1O,i
CC(C)C1Oc2ccc(Cl)cc2C2CC(c3cccs3)=NN21 (centres undefined),34.0%*
COc1cc(C=C2C(=O)OC(C)(c3ccccc3)OC2=O)ccc1OCc1cccc(C(=O)O)c1 (centres undefined),i
O=C(Nc1cc(Cl)cc(Cl)c1)c1ccccc1Cl,i
Cc1nn(-c2ccccc2)c2c1C(c1ccncc1)C(C#N)=C(N)O2 (centres undefined),38.0%*
CC1(C)NC(=O)N(CC(O)COc2cccc(OCC(O)CN3C(=O)NC(C)(C)C3=O)c2)C1=O (centres undefined),i
Cc1nc2ccccc2c(C(=O)O)c1C(=O)O,i
O=C(Nc1ccc(F)cc1F)c1cc(-c2ccc(Br)cc2)on1,i

# Source: PubChem (Paczesny and Yang Labs, IUPUI and University of Michigan)
